Bioassay records deposited in PubChem BioAssay by National Center for Advancing Translational Sciences (NCATS).
KB-3-1 tox: kills parental KB-3-1 adenocarcinoma cells | KB-3-1 viability, CellTiter-Glo ATP luminescence, 72 h | Potency, µM (doses to about 46.1 µM), actives largely listed as cytotoxic | 400,000 compounds, 1.4% hits | AID 1347075; further: potency means the concentration at half of the fitted maximal effect; on the % scale 0 is the no-effect control and ±100 the full control effect; nearly all actives have a fitted effect of over 60% in size
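Multi-concentration cytotoxicity screen in KB-3-1 cells grown in DMEM lacking phenol red with 10% FBS. After 72 h at 37 °C with compound, ATP-dependent luminescence was recorded.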
DRD3 antagonist: blocks the human D3 dopamine receptor. D3R cells, DiscoveRx beta-arrestin luminescence, antagonist mode; active compounds read low. max response, negative = inhibition, %. 360,000 compounds, 2.5% hits; in the data active means max response below about -50%; inconclusive means no clear call, values can overlap the other calls; further: on the % scale 0 is the no-effect control and ±100 the full control effect
Target sequence (P35462 whole entry, looked up): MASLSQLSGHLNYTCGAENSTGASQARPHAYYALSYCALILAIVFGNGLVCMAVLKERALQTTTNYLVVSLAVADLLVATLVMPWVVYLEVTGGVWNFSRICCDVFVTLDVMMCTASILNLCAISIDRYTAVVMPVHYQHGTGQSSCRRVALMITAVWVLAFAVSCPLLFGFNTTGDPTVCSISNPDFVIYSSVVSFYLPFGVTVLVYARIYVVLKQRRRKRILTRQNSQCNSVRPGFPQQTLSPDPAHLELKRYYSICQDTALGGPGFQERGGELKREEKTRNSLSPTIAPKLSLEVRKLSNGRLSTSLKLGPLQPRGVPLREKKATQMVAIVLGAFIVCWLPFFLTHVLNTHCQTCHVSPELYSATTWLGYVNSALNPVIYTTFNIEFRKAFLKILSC
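Cells expressing the human receptor were seeded at 1500 cells/well, incubated overnight at 37 degrees C in 5% CO2, then exposed to library compounds with dopamine controls for 90 minutes at 37 degrees C before luminescent detection.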
MCF10A rereplic: DNA re-replication induction in MCF 10a cells | MCF 10A DNA re-replication, Hoechst nuclear intensity, 48 h | 350,000 compounds, 2.9% hits | Potency, µM (doses to about 46.1 µM), inactives show top-dose activity, positive = re-replication, hits mostly activators | AID 624296; further: potency means the concentration at half of the fitted maximal effect; % of control where 0% means no effect; nearly all actives have a fitted effect of over 50% in size
SW480 rerep: induces DNA re-replication in SW480 colon adenocarcinoma cells. Potency, µM (highest dose often 46.1 µM), for inactives: at the highest dose re-replication activation, hits mostly activators. AID 624297. 340,000 compounds, 1.8% hits. SW480 DNA re-replication, Hoechst DNA content imaging, 48 h; further: potency means the concentration at half of the fitted maximal effect; % of control where 0% means no effect; nearly all actives have a fitted effect of over 55% in size
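Quantitative HTS format with DMSO vehicle controls; 48 hr drug incubation at 37 C, then 40 min Hoechst staining and scanning imager measurement at 405 nm excitation.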
DRD3 agonist: agonists of human D3 dopamine receptor; AID 652048; D3R DiscoveRx beta-arrestin cells, luminescence, 90 min; 410,000 compounds, 0.58% hits; max activation, %; in the data active means max activation above about 30%; further: 0% is about no effect
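Cells at 1500/well, incubated overnight, then treated with pinned compounds (dopamine as control) for 90 min at 37 degrees C. DiscoveRx reagent added for 30 - 60 minutes at room temperature; luminescence read.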
KB-V1 MDR tox: KB-V1 MDR subline cytotoxicity; KB-V1 MDR cells viability, CellTiter-Glo, 72 h; Potency, µM (doses to about 46.1 µM), usual class: cytotoxic; 400,000 compounds, 3.4% hits; further: potency means the concentration at half of the fitted maximal effect; on the % scale 0 is the no-effect control and ±100 the full control effect; nearly all actives have a fitted effect of over 60% in size
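KB-V1, DMEM (no phenol red) + 10% FBS; cpd pin-transferred, titration series; 72 h, 37 degrees C; CellTiter-Glo, luminescence. Data normalized, curve-fit.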
Active calls of the source: *; ! = a repeat was not active; [ ] = remark or other dose. Only some compounds are listed: those with a hit (about 8.9% of all), similar ones and a draw of the others. Unless noted, the call rests on the fitted dose curve; in most records, active means well fitted curve in the direction sought with a large enough effect; inconclusive means small, poorly fitted or top-dose-only effect, or another doubt; inactive means no such curve, though single readings can be large; an effect the other way counts as inactive or inconclusive.

Results for COc1ccc(F)cc1-c1cc(C(=O)NCc2cccc(C(F)(F)F)c2)[nH]n1 ?
KB-3-1 tox: inactive; DRD3 antagonist: -24; DRD3 agonist: -5; KB-V1 MDR tox: inactive

Results for Cc1ccc(-n2nnc3c(sc4nc(C)c(C)cc43)c2=O)cc1Cl ?
DRD3 agonist: -3

Results for COc1cc(C(C(=O)NC2CCCCC2)N(Cc2cccs2)C(=O)Cc2c[nH]c3ccccc23)cc(OC)c1OC (stereo not drawn) ?
KB-3-1 tox: inconclusive; DRD3 antagonist: 33; MCF10A rereplic: 7%; SW480 rerep: -8%; DRD3 agonist: 4; KB-V1 MDR tox: 16µM*

Results for O=C(C[C@H]1C[C@H](C(=O)N2CCCCC2)[C@@]2(CCc3ccccc3)c3[nH]c4cc(-c5ccco5)ccc4c3CCN2C1=O)NCCN1CCOCC1 ?
KB-3-1 tox: 18µM*; DRD3 antagonist: inconclusive; MCF10A rereplic: 23µM*; SW480 rerep: inconclusive; DRD3 agonist: -29; KB-V1 MDR tox: inconclusive

Results for COc1ccc(OCC(=O)Nc2ccc3nn(-c4ccc(OC)cc4)nc3c2)cc1 ?
DRD3 agonist: 62*

How did Cc1ccc2c(=O)c(C(=O)c3ccc(Cl)cc3)cn(CC(=O)Nc3ccc4c(c3)OCCO4)c2n1 do in these assays?
KB-3-1 tox: inactive; DRD3 agonist: 4; KB-V1 MDR tox: inactive

How did CCCC(=O)N1CCN(c2ccc(NC(=O)c3ccc(OCC)c([N+](=O)[O-])c3)cc2)CC1 do in these assays?
KB-3-1 tox: inactive; DRD3 antagonist: 10; MCF10A rereplic: -6%; SW480 rerep: -69%; DRD3 agonist: 2; KB-V1 MDR tox: 12µM*

What do the screens show for `CCCOc1ccccc1C1C(C(=O)OC)=CN(C(C)C)C=C1C(=O)OC`?
KB-3-1 tox: inconclusive; DRD3 antagonist: 0; MCF10A rereplic: inconclusive; SW480 rerep: inconclusive; DRD3 agonist: 6; KB-V1 MDR tox: inactive

Results for O=C(c1cc(N2C(=O)C3C4CCC(C4)C3C2=O)ccc1Cl)N1CCN(c2ccccc2F)CC1 (stereo not drawn) ?
KB-3-1 tox: inconclusive; DRD3 antagonist: 76; MCF10A rereplic: 0%; SW480 rerep: inconclusive; DRD3 agonist: -6; KB-V1 MDR tox: 4.1µM*

What do the screens show for `CCN(CCCNC(=O)c1cc2cc3cc(C)ccc3nc2s1)c1cccc(C)c1`?
KB-3-1 tox: inactive; DRD3 agonist: -1; KB-V1 MDR tox: inactive

Results for O=C(O)c1ccc(N/N=C/C=C/c2ccccc2)cc1 ?
KB-3-1 tox: inactive; DRD3 antagonist: 1; MCF10A rereplic: 15µM*; SW480 rerep: -5%; DRD3 agonist: -3; KB-V1 MDR tox: inactive

Results for CCC(CN)CC(C)CCNCC(O)CNCC(C)CC(CC)CN (stereo not drawn) ?
DRD3 agonist: -6

Results for CC(C)OC(=O)c1cc2c(ccn2C)n1CC(=O)N(Cc1ccccc1)c1ccc(F)cc1 ?
KB-3-1 tox: inactive; DRD3 antagonist: 0; MCF10A rereplic: 6.5µM*; SW480 rerep: inconclusive; DRD3 agonist: 23; KB-V1 MDR tox: inactive

Results for CCCN1CCc2c(sc(NC(=O)CCS(=O)(=O)c3ccccc3)c2C(=O)OC)C1 ?
KB-3-1 tox: inactive; DRD3 antagonist: 16; MCF10A rereplic: 18µM*; SW480 rerep: inconclusive; DRD3 agonist: 4; KB-V1 MDR tox: inactive

How did Cn1c(SCC(=O)N(Cc2ccccc2)C(C)(C)C)nc2ccccc21 do in these assays?
KB-3-1 tox: inactive; DRD3 antagonist: -7; MCF10A rereplic: inconclusive; SW480 rerep: inconclusive; DRD3 agonist: -12; KB-V1 MDR tox: 21µM*

Results for COc1cc(Cl)c(C)cc1NC(=O)Cn1cc(S(=O)(=O)N2CCC(C)CC2)c2ccccc2c1=O ?
KB-3-1 tox: inactive; DRD3 agonist: -7; KB-V1 MDR tox: inactive

What do the screens show for `COc1ccc(C2C3=C(CC(C)(C)CC3=O)Nc3cc4c(cc32)OCO4)cc1` (stereo not drawn)?
KB-3-1 tox: inactive; DRD3 antagonist: -18; MCF10A rereplic: 4%; SW480 rerep: -7%; DRD3 agonist: 1; KB-V1 MDR tox: inactive

How did O=C(O)c1ccc2c(c1)C(=O)N(CCCCCCCN1C(=O)c3ccc(C(=O)O)cc3C1=O)C2=O do in these assays?
KB-3-1 tox: inactive; DRD3 antagonist: -6; MCF10A rereplic: inconclusive; SW480 rerep: -8%[1.84 µM]; DRD3 agonist: 3; KB-V1 MDR tox: inconclusive

What do the screens show for `COc1ccc(NC(=O)C(=O)NCC2CCCN2S(=O)(=O)c2cc(C)ccc2C)cc1` (stereo not drawn)?
KB-3-1 tox: 5.8µM*; DRD3 antagonist: 10; MCF10A rereplic: inconclusive; SW480 rerep: 16µM*; DRD3 agonist: -3; KB-V1 MDR tox: 5.8µM*

Results for CCc1nnc(NC(=O)c2nc(SCc3ccc(F)cc3)ncc2Cl)s1 ?
KB-3-1 tox: inactive; DRD3 agonist: 1; KB-V1 MDR tox: inactive

Results for O=C(COC(=O)c1cc2ccccc2oc1=O)Nc1cccc(Br)c1 ?
KB-3-1 tox: inactive; DRD3 antagonist: -14; MCF10A rereplic: 5%; SW480 rerep: -7%; DRD3 agonist: 4; KB-V1 MDR tox: inactive

What do the screens show for `COc1cccc(OC)c1OCCN1CCN(C(c2ccccc2)c2ccccc2)CC1`?
KB-3-1 tox: inactive; DRD3 antagonist: -109*; MCF10A rereplic: inconclusive; SW480 rerep: 18%; DRD3 agonist: -6; KB-V1 MDR tox: inactive

What do the screens show for `CCS(=O)(=O)c1oc(-c2ccc(F)cc2)nc1S(=O)(=O)c1ccc(Br)cc1`?
DRD3 agonist: -24

Results for COc1ccccc1Cn1c(=S)[nH]c2cc(C(=O)N3CCC(C(N)=O)CC3)ccc2c1=O ?
KB-3-1 tox: inactive; DRD3 antagonist: -14; MCF10A rereplic: 12%; SW480 rerep: 5%; DRD3 agonist: 10; KB-V1 MDR tox: inactive

What do the screens show for `CC1CCN(CCC(=O)Nc2ccc(F)c(F)c2)CC1`?
KB-3-1 tox: inactive; DRD3 antagonist: -51*; MCF10A rereplic: 3%; SW480 rerep: 8%; DRD3 agonist: -20; KB-V1 MDR tox: inconclusive

How did CCCN1C(C(=O)c2ccccc2)=C(OC(=O)COc2ccccc2)c2ccccc2S1(=O)=O do in these assays?
DRD3 agonist: -25

How did CCN(c1ccc(OC)cc1)S(=O)(=O)c1ccc2[nH]c(=O)ccc2c1 do in these assays?
KB-3-1 tox: inactive; DRD3 agonist: -3; KB-V1 MDR tox: inactive

What do the screens show for `CC1=NN(C(N)=S)C(=O)C1N=Nc1ccc(Cl)cc1` (stereo not drawn)?
KB-3-1 tox: inconclusive; DRD3 antagonist: 2; MCF10A rereplic: 9%; SW480 rerep: 18µM*; DRD3 agonist: 1; KB-V1 MDR tox: inconclusive
